Data on 8 compounds can be found in PubChem BioAssay (NCI).

Compounds without any hit were thinned out: in the full panel of roughly 83,000, 20% have a hit.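 Step 1: grow cells in 96-well plates. Step 2: add test compound at a single concentration. Step 3: incubate 48 h. Step 4: record percent growth.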 Unmarked numbers belong to inactive results. Activity calls are given as the source filed them. The calls were made as follows: active = growth percent below 10; inactive = the rest.

Test systems include SK-MEL-2 melanoma; EKVX NSCLC; SN12C renal; UO-31 renal; TK-10 renal; ACHN renal; CAKI-1 renal; A498 renal; MOLT-4 leukemia; SR leukemia; RPMI-8226 leukemia; OVCAR-8 ovarian; OVCAR-4 ovarian; SK-OV-3 ovarian; IGROV1 ovarian; OVCAR-3 ovarian; NCI/ADR-RES ovarian; HS 578T breast; OVCAR-5 ovarian.
Common to all, as to assay: NCI-60 one-dose screen, 48 h (100 = growth as untreated, 0 = no growth, -100 = all killed)
Holding throughout (conditions): 10 µM unless noted

As to `CCN(CC)CCCNc1ccc(Nc2ccc(OC)cc2)cc1`, the growth in the experiment with SK-MEL-2 melanoma was 108%; in the experiment on EKVX NSCLC, 81.1%; in the experiment on SN12C renal it was 92.3%; with UO-31 renal, 48%; in the experiment on TK-10 renal, 88.2%; in the experiment on ACHN renal, 94.1%. Further, the growth with CAKI-1 renal was 84.5%; with A498 renal, 55.3%; in the experiment with MOLT-4 leukemia, 32.7%; in the experiment on SR leukemia it was 52.9%; in the experiment on RPMI-8226 leukemia it was 64.5%; with OVCAR-8 ovarian, 83.1%. Further, the growth in the experiment on OVCAR-4 ovarian is 84.6%; in the experiment on SK-OV-3 ovarian, 106%; in the experiment on IGROV1 ovarian, 37.6%; in the experiment on OVCAR-3 ovarian it was 59.6%; with NCI/ADR-RES ovarian it was 94.7%.

Regarding `O=C1CCc2c(sc3[nH]c(=S)n(-c4ccc(OC(F)(F)F)cc4)c(=O)c23)C1`, the growth is 58.5% in the experiment with SK-MEL-2 melanoma; 56.7% in the experiment on EKVX NSCLC; 31.4% in the experiment on SN12C renal; 44.4% in the experiment on UO-31 renal; 104% with TK-10 renal; 80.3% with ACHN renal. Moreover, the growth in the experiment on CAKI-1 renal was 83.6%; with A498 renal, 107%; in the experiment on MOLT-4 leukemia it was 47.3%; in the experiment with SR leukemia, 35.8%; in the experiment with RPMI-8226 leukemia it was -21.7% (active); in the experiment on OVCAR-8 ovarian it was 53.6%. In addition, the growth with OVCAR-4 ovarian is 17.1%; in the experiment on SK-OV-3 ovarian it was 104%; with IGROV1 ovarian it was 55.6%; in the experiment with OVCAR-3 ovarian, 13.2%; in the experiment with HS 578T breast it was 37.1%; in the experiment on NCI/ADR-RES ovarian, 12.5%.

Consider `Cn1c(-c2c(N)n(Cc3cccnc3)c3nc(C#N)c(C#N)nc23)nc2ccccc21`, for which the growth with SK-MEL-2 melanoma is 107%; in the experiment on EKVX NSCLC, 87.1%; in the experiment on SN12C renal, 106%; with UO-31 renal, 31.5%; in the experiment on TK-10 renal, 55.5%; in the experiment on ACHN renal, 85.8%. Moreover, the growth is 92.1% in the experiment on CAKI-1 renal; 98.9% with A498 renal; 74.1% in the experiment with MOLT-4 leukemia; 40.1% in the experiment on SR leukemia; 94.5% in the experiment on RPMI-8226 leukemia; 80.5% in the experiment on OVCAR-8 ovarian. Moreover, the growth in the experiment on OVCAR-5 ovarian is 78%; in the experiment on OVCAR-4 ovarian, 102%; in the experiment with SK-OV-3 ovarian, 116%; in the experiment on OVCAR-3 ovarian, 99.5%; in the experiment with HS 578T breast it was 106%; with NCI/ADR-RES ovarian, 95.5%.

In the case of `COc1ccc2occ(C3=C(c4c[nH]c5ccccc45)C(=O)N(O)C3=O)c2c1`, the growth with SK-MEL-2 melanoma is 102%; with EKVX NSCLC, 93.1%; in the experiment on SN12C renal it was 95.9%; in the experiment with UO-31 renal, 61.9%; in the experiment with TK-10 renal, 126%; in the experiment on ACHN renal, 95.3%. The growth is 83.6% with CAKI-1 renal; 118% with A498 renal; 102% in the experiment on MOLT-4 leukemia; 57.2% in the experiment with SR leukemia; 66.7% with RPMI-8226 leukemia; 104% in the experiment on OVCAR-5 ovarian. Besides, the growth in the experiment with OVCAR-4 ovarian is 112%; with SK-OV-3 ovarian, 88.7%; in the experiment on IGROV1 ovarian, 91.3%; in the experiment with OVCAR-3 ovarian, 98.9%; with HS 578T breast, 95.7%; in the experiment on NCI/ADR-RES ovarian, 99.1%.

As for `N#CCN1C(=O)C2C3=C(CCCC3)SC2N=C1CN1CCCC1` (stereo not drawn), the growth is 83.5% in the experiment on SK-MEL-2 melanoma; 96% in the experiment with EKVX NSCLC; 100% with SN12C renal; 7.35% (active) with UO-31 renal; 104% in the experiment on TK-10 renal; 104% in the experiment on ACHN renal. Further, the growth was 104% in the experiment on CAKI-1 renal; 100% in the experiment on A498 renal; 79.9% in the experiment on MOLT-4 leukemia; 81.1% in the experiment with SR leukemia; 50.2% in the experiment on RPMI-8226 leukemia; 97.7% with OVCAR-8 ovarian. For the same compound, the growth is 101% in the experiment with OVCAR-5 ovarian; 101% in the experiment on OVCAR-4 ovarian; 109% in the experiment on SK-OV-3 ovarian; 113% in the experiment with OVCAR-3 ovarian; 108% in the experiment with HS 578T breast; 96.3% in the experiment on NCI/ADR-RES ovarian.

As for `NC1=NCc2nc3ccccc3c(=O)n2C1`, the growth in the experiment on SK-MEL-2 melanoma was 92.8%; in the experiment on EKVX NSCLC, 107%; with SN12C renal it was 98%; in the experiment on UO-31 renal it was 70.1%; in the experiment on TK-10 renal, 106%; with ACHN renal, 99.5%. Besides, the growth with CAKI-1 renal is 92.7%; with A498 renal it was 110%; with MOLT-4 leukemia it was 91.2%; in the experiment with SR leukemia it was 93.1%; with RPMI-8226 leukemia it was 79.1%; with OVCAR-5 ovarian, 85.8%. The growth in the experiment on OVCAR-4 ovarian was 106%; with SK-OV-3 ovarian, 117%; in the experiment with IGROV1 ovarian it was 101%; with OVCAR-3 ovarian, 101%; in the experiment on HS 578T breast it was 111%; in the experiment on NCI/ADR-RES ovarian it was 96.8%.

Consider `Cc1cc(Cl)ccc1Nc1nc(C(F)(F)F)ccc1C(=O)N/N=C/c1ccc(N(C)C)cc1`, for which the growth with SK-MEL-2 melanoma was -6.44% (active); in the experiment on EKVX NSCLC, 26.3%; in the experiment on SN12C renal it was 57.7%; with UO-31 renal, 22.7%; with TK-10 renal, 25.8%; with ACHN renal it was 24.6%. In addition, the growth with CAKI-1 renal was 22.6%; in the experiment on A498 renal, 34.7%; in the experiment on MOLT-4 leukemia, 12.8%; in the experiment on SR leukemia, 17.4%; in the experiment with RPMI-8226 leukemia it was -26.1% (active); with OVCAR-8 ovarian, 18.7%. For the same compound, the growth is 16% with OVCAR-4 ovarian; 42.3% in the experiment with SK-OV-3 ovarian; 21% in the experiment with IGROV1 ovarian; 22.5% in the experiment with OVCAR-3 ovarian; 39.4% in the experiment on HS 578T breast; 16.1% in the experiment with NCI/ADR-RES ovarian.

Regarding `CCOC(=O)c1c2ncccc2n2c(=O)n(-c3ccccc3C)nnc12`, the growth with SK-MEL-2 melanoma is 107%; in the experiment with EKVX NSCLC, 74%; in the experiment with SN12C renal, 105%; in the experiment with UO-31 renal, 73.4%; with TK-10 renal it was 146%; in the experiment on ACHN renal, 92.2%. Also, the growth was 91.7% with CAKI-1 renal; 127% in the experiment on A498 renal; 61.2% in the experiment with MOLT-4 leukemia; 60.4% in the experiment with SR leukemia; 158% with RPMI-8226 leukemia; 101% in the experiment on OVCAR-5 ovarian. For the same compound, the growth in the experiment on OVCAR-4 ovarian was 90.2%; in the experiment on SK-OV-3 ovarian it was 80.7%; in the experiment with IGROV1 ovarian, 63.9%; in the experiment on OVCAR-3 ovarian, 135%; in the experiment with HS 578T breast, 112%; in the experiment on NCI/ADR-RES ovarian, 93.3%.
